From PubChem BioAssay (NCI)
This is part of a sample that, as a whole, favours compounds with a hit. Of some 79,000 tested, about 15% had one in any assay. Unmarked numbers belong to inactive results. Activity calls are given as the source filed them. Rule as the data show it: active = growth inhibition above about 70%; inactive = the rest.

Assay: NCI Yeast Anticancer Drug Screen. Data for the rad52 strain (AID 147);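 also: 0% = growth of vehicle-treated control cultures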
Conditions: S. cerevisiae rad52 mutant growth inhibition, stronger effect = higher value
Protocol: Growth inhibition of yeast strains with defined genetic alterations is measured as a screen for potential anti-cancer activity. Selected strains with alterations in DNA damage repair or cell cycle control were exposed to compounds and growth inhibition was measured relative to vehicle treated controls. The strain used in this assay is rad52

Compound	growth inhibition (at 1.2 µM)	growth inhibition (at 3.7 µM)	growth inhibition (at 11.0 µM)	growth inhibition (at 33.0 µM)	growth inhibition (at 100.0 µM)
O=C1C=CC(=O)c2c(O)c(Nc3ccc(OC(F)(F)F)cc3)c(Cl)c(O)c21	9%	12%	17%	32%	81% (active)
CCC(=O)OCCn1c2nc(=O)[nH]c(=O)c-2nc2cc(C)c(C)cc21	-10%	-12%	-5%	0%	0%
Cc1ccc(-n2cc(-c3ccc(Cl)cc3)c(C#N)c2N)cc1	0%	1%	6%	17%	23%
Cc1cc2c(cc1C(=O)CCC(=O)O)CC1(C2)Cc2cc(C)c(C(=O)CCC(=O)O)cc2C1	3%	6%	11%	25%	47%
Cc1c(C(Cc2ccccc2N(C)C(=O)/C=C\C(=O)O)c2c[nH]c3ccccc23)c2ccccc2n1C (stereo not given)	-5%	0%	0%	7%	36%
CCCCCCc1cc(C(=O)OC/C(C)=N/NC(N)=O)c2ccccc2n1	-1%	-1%	1%	-1%	-3%
Brc1ccc(-c2cc3c(cc2C2SCCS2)OCO3)cc1	-21%	-21%	-16%	8%	27%
C/C(=N\NC(=S)SCc1ccccc1)c1ccccn1	15%	13%	60%	93% (active)	91% (active)
